From PubChem BioAssay (EPA / NIEHS)
Records with an inconclusive call do not appear. The source made the active and inactive calls. The calls were made as follows: active = hit-call score of the fitted dose curve at least 0.9, where 1 is the maximum; inconclusive = response in the unintended direction; inactive = score below 0.9.

target: rat Thyrotropin Releasing Hormone Receptor (TRH), Trhr (gene 25570) (UniProt Q01717); test: NVS_GPCR_rTRH: NovaScreen (NVS) G Protein-Coupled Receptor Assay for rat Thyrotropin Releasing Hormone Receptor (TRH) (AID 2283329);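 also: hit means lower bound tracer signal versus DMSO baseline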
Method: NVS_GPCR_rTRH is a biochemical, single-readout assay that uses extracted gene-proteins from Rat forebrain membranes in a tissue-based cell-free assay. Measurements were taken 4 hours after chemical dosing in a 48-well plate.NVS_GPCR_rTRH is one of one assay component(s) measured or calculated from the NVS_GPCR_rTRH assay. It is designed to make measurements of radioligand binding, a form of binding reporter, as detected with scintillation counting signals by Filter-based radiodetection technology.Data from the assay component NVS_GPCR_rTRH was analyzed into 1 assay endpoint. This assay endpoint, NVS_GPCR_rTRH, was analyzed in the positive analysis fitting direction relative to DMSO as the negative control and baseline of activity. Using a type of binding reporter, loss-of-signal activity can be used to understand changes in the binding as they relate to the gene Trhr. Furthermore, this assay endpoint can be referred to as a primary readout, because the performed assay has only produced 1 assay endpoint. To generalize the intended target to other relatable targets, this assay endpoint is annotated to the gpcr intended target family, where the subfamily is rhodopsin-like receptor.
Binding assays used specific radioligands (tritiated, iodinated) with non-radioactive competitive displacement ligands in agonist or antagonist protocols (as indicated) and various reference compounds and inhibitors to titrate specific binding to receptors and transporters. Most enzyme assays (CYPs, kinases, phosphatases, proteases, HDACs) used recombinant protein and specific substrates (fluorescence mostly, some colorimetric and radioactive) and inhibitors, followed by a biochemical separation of substrate and product. All assays for the biochemical HTS were initially run in duplicate at a single concentration (10 uM for CYP450 assays and 25 uM for all others). […] Each assay was run with positive and negative controls, and concurrent controls on every plate. The follow-up (secondary) screen tested active chemical-pairs in concentration series, as well as a few additional assays not tested in the primary screen, some selected negative inactives, and several cases re-run in the concentration series for confirmatory purposes.

rat Thyrotropin Releasing Hormone Receptor (TRH), Trhr (gene 25570), sequence (Q01717 whole entry, looked up): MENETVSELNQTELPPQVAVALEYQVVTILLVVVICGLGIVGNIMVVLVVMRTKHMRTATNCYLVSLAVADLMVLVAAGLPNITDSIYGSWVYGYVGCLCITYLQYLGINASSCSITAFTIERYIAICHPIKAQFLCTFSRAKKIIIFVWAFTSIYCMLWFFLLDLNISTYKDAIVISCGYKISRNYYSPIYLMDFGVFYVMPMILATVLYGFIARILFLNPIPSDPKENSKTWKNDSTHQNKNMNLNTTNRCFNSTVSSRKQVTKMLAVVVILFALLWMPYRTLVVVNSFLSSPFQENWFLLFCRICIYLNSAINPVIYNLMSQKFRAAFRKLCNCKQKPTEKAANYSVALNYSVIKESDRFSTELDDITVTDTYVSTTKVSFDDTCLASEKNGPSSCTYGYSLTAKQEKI

Compound | outcome
CCOC(=O)CC(SP(=O)(OC)OC)C(=O)OCC (stereo unspecified) | inactive
Nc1c(Cl)cc([N+](=O)[O-])cc1Cl | inactive
CCC(CC)Nc1c([N+](=O)[O-])cc(C)c(C)c1[N+](=O)[O-] | inactive
FC(F)C(F)(F)OCC(Cn1cncn1)c1ccc(Cl)cc1Cl (stereo unspecified) | inactive
CC(C1CC1)C(O)(Cn1cncn1)c1ccc(Cl)cc1 (stereo unspecified) | inactive
O=[N+]([O-])c1cc(C(F)(F)F)c(Cl)c([N+](=O)[O-])c1Nc1ncc(C(F)(F)F)cc1Cl | inactive
CON=C(C(=O)OC)c1ccccc1CON=C(C)c1cccc(C(F)(F)F)c1 | inactive
CCc1cnc(C2=NC(C)(C(C)C)C(=O)N2)c(C(=O)O)c1 (stereo unspecified) | inactive
C[Si](Cn1cncn1)(c1ccc(F)cc1)c1ccc(F)cc1 | inactive
C#CC(C)(C)NC(=O)c1cc(Cl)cc(Cl)c1 | inactive
CCC(=O)Nc1ccc(Cl)c(Cl)c1 | inactive
